Data on 38 molecules can be found in PubChem BioAssay (NCI).

Assay [1] can be described thus: NCI Yeast Anticancer Drug Screen. Data for the rad50 strain (AID 155).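 Further: 0% = growth of vehicle-only cultures of the same strain.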 Particulars: S. cerevisiae rad50 strain growth inhibition; at 50.0 µM; hits give high values. The procedure, abridged: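 Growth of the mutant yeast was measured after compound exposure and referenced to vehicle-treated cultures.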
The nature of assay [2]: NCI Yeast Anticancer Drug Screen. Data for the mec2-1 strain (AID 157). Particulars: S. cerevisiae mec2-1 strain, at 50.0 µM, hits give high values. An outline of the steps: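 Growth inhibition is read against vehicle-treated controls after compound exposure of the mec2-1 yeast strain, which is defective in DNA damage repair or cell cycle control.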
The nature of assay [3]: NCI Yeast Anticancer Drug Screen. Data for the sgs1 mgt1 strain (AID 161).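 Further: 0% = growth of cultures given vehicle only.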 The following applies: S. cerevisiae sgs1 mgt1 strain, at 50.0 µM, hits give high values. An outline of the steps:
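Percent growth inhibition was derived by comparing compound-exposed mutant yeast with vehicle-exposed cultures. The strain carries alterations in DNA damage repair.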

A short description of assay [4]: NCI Yeast Anticancer Drug Screen. Data for the cln2 rad14 strain (AID 165).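 Further: 0% = growth equal to vehicle treated cultures.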 The following applies: S. cerevisiae cln2 rad14 strain, at 50.0 µM, hits give high values. An outline of the steps:
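Growth inhibition, relative to vehicle-treated controls, is the read-out. The test organism is a yeast strain with defined genetic alterations, cln2 rad14.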

Assay [5] is described as follows: NCI Yeast Anticancer Drug Screen. Data for the bub3 strain (AID 167). Particulars: S. cerevisiae bub3 mutant strain, at 50.0 µM, hits give high values. An outline of the steps:
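Whole-cell yeast assay. The mutant strain was incubated with compounds, and growth inhibition was determined by comparison with vehicle-treated cells.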

Assay [6] in a line: NCI Yeast Anticancer Drug Screen. Data for the mlh1 rad18 strain (AID 175). The following applies: S. cerevisiae mlh1 rad18 strain growth inhibition; at 50.0 µM; hits give high values. An outline of the steps: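 Cells of a genetically altered yeast strain, deficient in DNA damage repair, were treated with compound. Their growth was then compared with that of vehicle-treated cultures to give inhibition.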

Compounds without any hit were thinned out: in the full panel of roughly 79,000, 15% have a hit. Values without a mark were called inactive. The source made the active and inactive calls. No stated cut-off is given here; in the data, active means growth inhibition above about 70%; inactive means the rest.

As to `O=C1Cc2ccccc2C(=O)N1CCN1CCOCC1`, the growth inhibition in assay [1] is 4.05%; in assay [2], -14.2%; in assay [3], -3.95%; in assay [4], 1.55%; in assay [5] it was -1.5%; in assay [6], 1.55%.

Take `CCCC(=O)[O-].CCCC(=O)[O-].N.N.N.N.[Co+3].[O-][Cl+3]([O-])([O-])[O-]`: the growth inhibition in assay [1] was -5.15%; in assay [2], -0.75%; in assay [3] it was -48%; in assay [4], 12.3%; in assay [5], -5.1%; in assay [6], -12.6%.

`CC(=O)OCC1OC(S[As](C)C)C(OC(C)=O)C(OC(C)=O)C1OC(C)=O` (stereo not drawn): the growth inhibition in assay [1] was -2.85%; in assay [2], 13.8%; in assay [3] it was -8.3%; in assay [4], 10.9%; in assay [5], 6.4%; in assay [6] it was 36.8%.

With `CC(=O)C(N)Cc1ccccc1` (stereo not drawn), the growth inhibition in assay [1] was 24.4%; in assay [2], 17.2%; in assay [3] it was 10%; in assay [4], -26.6%; in assay [5], 23.2%; in assay [6], 15.2%.

On to `O=P(N=C=S)(N=C=S)N=C=S`, for which the growth inhibition in assay [1] is 5.45%; in assay [2] it was 6.6%; in assay [3], 9.4%; in assay [4], -11.6%; in assay [5] it was 0.4%; in assay [6] it was -12.8%.

As for `C1CCN2CC34CC(CC5CCCN(C6CCCC3N6)C54)C2C1` (stereo not drawn), the growth inhibition in assay [1] is -19.5%; in assay [2] it was -43.1%; in assay [3] it was -22.1%; in assay [4] it was 10.7%; in assay [5] it was -36.3%; in assay [6], -99.8%.

Consider `Clc1cccc(Cl)c1C(Cl)Cl`, for which the growth inhibition in assay [1] is -7.45%; in assay [2] it was -17.2%; in assay [3], -3.15%; in assay [4] it was -4.4%; in assay [5], -6.65%; in assay [6], -11.2%.

With `CCN(CC)c1cccc(OC(=O)NC)c1`, the growth inhibition in assay [1] was 0.55%; in assay [2] it was -0.25%; in assay [3], -4.6%; in assay [4], -15.8%; in assay [5], 3.5%; in assay [6], -10%.

As for `CN(C(=O)COc1ccc([N+](=O)[O-])cc1Cl)c1ccc(S(=O)(=O)F)cc1`, the growth inhibition is 13.8% in assay [1]; -1.85% in assay [2]; -10.9% in assay [3]; -10.4% in assay [4]; 1.25% in assay [5]; 16.5% in assay [6].

Regarding `CC(C)=NNC1=NC(C)(C)P(=O)(N2CCCC2C(=O)O)S1` (stereo not drawn), the growth inhibition is 0.8% in assay [1]; -12.4% in assay [2]; -0.45% in assay [3]; -2.3% in assay [4]; 5.25% in assay [5]; -9.2% in assay [6].

Consider `CC(Cl)CNC1CCCCC1` (stereo not drawn), for which the growth inhibition was 6% in assay [1]; -3.5% in assay [2]; -8.95% in assay [3]; -10.6% in assay [4]; -0.95% in assay [5]; -0.9% in assay [6].

As to `COC1C(OC(=O)c2ccc(C)[nH]2)C(O)C(Oc2ccc3c(O)c(NC(=O)c4ccc(O)c(CC=C(C)C)c4)c(=O)oc3c2Cl)OC1(C)C` (stereo not drawn), the growth inhibition in assay [1] is 44.2%; in assay [2], 25.9%; in assay [3], 23.8%; in assay [4], 50.6%; in assay [5], 35.9%; in assay [6], 33%.

As to `C=Cn1nnc(N)n1`, the growth inhibition was -4.9% in assay [1]; -0.45% in assay [2]; -16.7% in assay [3]; 4.55% in assay [4]; 17.1% in assay [5]; 9.05% in assay [6].

Take `CC1=CC2OC3CC4OC(=O)/C=C/C=C/C(=O)OCC/C(C)=C/C(=O)OCC2(CC1O)C4(C)C31CO1` (stereo not drawn): the growth inhibition in assay [1] was 92.3% (active); in assay [2], 93.6% (active); in assay [3] it was 93% (active); in assay [4] it was 91.7% (active); in assay [5], 91.8% (active); in assay [6] it was 90.9% (active).

Regarding `CN(C)C(=O)Sc1c(Cl)cc(Cl)cc1S(=O)(=O)F`, the growth inhibition in assay [1] is 43.1%; in assay [2], 6.9%; in assay [3], 56%; in assay [4], 32.6%; in assay [5], -3.2%; in assay [6], 20.6%.

On to `CC(=[N-])CC(C)=O.CC(=[N-])CC(C)=O.[Cu+2]`, for which the growth inhibition in assay [1] is 14.9%; in assay [2] it was 14.5%; in assay [3], 10.8%; in assay [4], -18.3%; in assay [5], -4.4%; in assay [6], 8.2%.

`COC(c1ccccc1)(c1ccccc1)C1C(c2ccccc2)N1C1CCCCC1` (stereo not drawn): the growth inhibition in assay [1] was 46.1%; in assay [2], -5.3%; in assay [3], 43.5%; in assay [4], -1.3%; in assay [5], -5.1%; in assay [6] it was 22.8%.

Regarding `CN1CCN(C)C1=Nc1ccccc1/C=C/C=C1C(=O)N(C)C(=O)N(C)C1=O`, the growth inhibition in assay [1] was 2.7%; in assay [2], 8.5%; in assay [3], 12.8%; in assay [4] it was 12.2%; in assay [5], -1.2%; in assay [6], 14.8%.

With `c1ccc(N=PNc2ccccc2)cc1` (stereo not drawn), the growth inhibition in assay [1] was -4.7%; in assay [2] it was -6.25%; in assay [3], -9.5%; in assay [4] it was -51.6%; in assay [5], 23%; in assay [6] it was -13.3%.

On to `Nc1ccc(P(=O)(O)O)cc1`, for which the growth inhibition was -7.8% in assay [1]; -9.55% in assay [2]; -11.7% in assay [3]; -36.1% in assay [4]; -1.05% in assay [5]; -3.95% in assay [6].

In the case of `CC1CC(O)C(=O)C(O[C@@H]2C[C@@H]3CC[C@@H]4[C@H](CC[C@]5(C)C(C6=CC(=O)OC6)CC[C@]45O)[C@@]3(C=O)C[C@H]2O)O1` (stereo partly drawn), the growth inhibition in assay [1] is 7.95%; in assay [2] it was 8.5%; in assay [3], -8.1%; in assay [4], -2.6%; in assay [5], -12.8%; in assay [6], -42.9%.

For the molecule `COc1ccc(O)c2c(=O)c3c(OC)cc4c(c3oc12)[C@@H]1C=CO[C@@H]1O4`, the growth inhibition is 16.6% in assay [1]; -29.6% in assay [2]; 17.5% in assay [3]; -2.9% in assay [4]; -9.65% in assay [5]; 9.2% in assay [6].

Regarding `O=C(Nc1c(O)[nH]c(=S)[nH]c1=O)c1ccco1`, the growth inhibition in assay [1] is -24.1%; in assay [2], -4.8%; in assay [3], -10.8%; in assay [4] it was -4.35%; in assay [5], -13.2%; in assay [6] it was -16%.

For the molecule `Cc1cc(CCl)c(O)c(CCl)c1`, the growth inhibition in assay [1] was -22.1%; in assay [2], 0.5%; in assay [3], -4.7%; in assay [4] it was -49.7%; in assay [5], -18.9%; in assay [6], 22.5%.

`CC(=O)OC1CCC2(C)C(CCC3C2CCC2(C)C3CC(CC(=O)O)C2OC(C)=O)C1` (stereo not drawn): the growth inhibition in assay [1] is 16.5%; in assay [2], 18.8%; in assay [3], 7.3%; in assay [4], -0.5%; in assay [5], 3.3%; in assay [6], 24%.

`NCCCN1CCN(c2ccccc2)CC1`: the growth inhibition in assay [1] was -0.45%; in assay [2], -30.2%; in assay [3], -12.6%; in assay [4], 26%; in assay [5], -28.6%; in assay [6], -39.5%.

Regarding `O=C(Cc1nc2ccccc2c(=O)n1-c1c(Cl)cccc1Cl)c1ccncc1`, the growth inhibition was 2.45% in assay [1]; 7.95% in assay [2]; 7.1% in assay [3]; -25.6% in assay [4]; -2.95% in assay [5]; 18.9% in assay [6].

Regarding `OCC1OC(n2nnc3cc(Cl)c(Cl)cc32)C(O)C1O` (stereo not drawn), the growth inhibition in assay [1] is 7.3%; in assay [2], -0.8%; in assay [3], 5.85%; in assay [4], 11.3%; in assay [5], 18.8%; in assay [6], 21.7%.

In the case of `CCC(C)(Cl)c1ccccc1` (stereo not drawn), the growth inhibition in assay [1] was -11.7%; in assay [2], -21.6%; in assay [3], -13.6%; in assay [4], -0.4%; in assay [5] it was -21.4%; in assay [6], -14.1%.

As to `N#CCCO`, the growth inhibition is -7.35% in assay [1]; 5.05% in assay [2]; 0.55% in assay [3]; -6.9% in assay [4]; -3.7% in assay [5]; -6.2% in assay [6].

In the case of `CC1C(C)(C)P(=O)(Oc2ccc3ccccc3c2)C1(C)C` (stereo not drawn), the growth inhibition in assay [1] was 71.6% (active); in assay [2], 55.3%; in assay [3] it was 84% (active); in assay [4], 80.7% (active); in assay [5], 94.4% (active); in assay [6] it was 56.6%.

Take `C[C@@]12CC/C(=N\OCC(=O)O)C=C1CC[C@H]1C2CC[C@]2(C)C1CC[C@H]2O` (stereo partly drawn): the growth inhibition was -9.4% in assay [1]; -2.55% in assay [2]; -14.6% in assay [3]; -15.8% in assay [4]; 2.75% in assay [5]; -14.7% in assay [6].

With `CNCCc1ccc(O)c2ccc3ccc(OC)c(O)c3c12`, the growth inhibition in assay [1] was 2.5%; in assay [2], -7.25%; in assay [3] it was -14.2%; in assay [4] it was 5.25%; in assay [5], -17.3%; in assay [6], 4.05%.

On to `C=C[Se](=C(C#N)C#N)c1ccccc1` (stereo not drawn), for which the growth inhibition was -3.35% in assay [1]; 28% in assay [2]; 5.75% in assay [3]; 4.35% in assay [4]; -16.4% in assay [5]; 0.7% in assay [6].

For the molecule `CC(C)C(O)(C(=O)OCC1=CC[N+]2([O-])CCC(O)C12)C(C)O` (stereo not drawn), the growth inhibition in assay [1] was -16.9%; in assay [2], -29.7%; in assay [3], -9.7%; in assay [4], 4%; in assay [5] it was -7.45%; in assay [6] it was -7.3%.

Take `c1ccc2c(C3NCCc4[nH]cnc43)cccc2c1` (stereo not drawn): the growth inhibition is 3.7% in assay [1]; 1.85% in assay [2]; -9.45% in assay [3]; -18.3% in assay [4]; -32% in assay [5]; 4.65% in assay [6].

`COc1cc2c(ccc3c4cc(OC)c(OC)cc4c[n+](C)c23)cc1O`: the growth inhibition in assay [1] is -21.7%; in assay [2], -17.9%; in assay [3], -9.9%; in assay [4], 16.4%; in assay [5] it was -23.8%; in assay [6] it was -65.8%.

As for `CN1CCC(O)(c2ccccc2)C(O)C1` (stereo not drawn), the growth inhibition is 11.2% in assay [1]; 29.1% in assay [2]; 23.5% in assay [3]; 32.3% in assay [4]; -4% in assay [5]; 39.2% in assay [6].
